An excerpt weighted towards active compounds, which were near 3.5% of everything screened.
mHTT CaM bind: disrupts binding of mutant huntingtin to calmodulin; AlphaScreen His-mHTT/GST-CaM binding, luminescence; inhibition, % at 15 µM; 190,000 tested, 3.6% active; AID 1671202;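 further: 0% = both proteins with DMSO and 100% = one protein alone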
Pf apPOL block: Pf-apPOL DNA polymerase inhibition | 210,000 tested, 0.25% active | Recombinant Pf-apPOL, molecular beacon fluorescence, 1.5 h | inhibition, % at 10 µM
An asterisk follows results filed as active. No stated cut-off is given here; in the data, active means inhibition above about 50%; inactive means the rest.

COc1ccc(NC(=O)N2CCCC2c2cc(C(C)C)on2)cc1OC (configuration not stated) was read as mHTT CaM bind -2.6 and Pf apPOL block 6.5.
CSCCC(C)(O)CNC(=O)C(=O)NC1CCCC1 (configuration not stated) was read as mHTT CaM bind -1.4 and Pf apPOL block -0.9.
Screening COc1ccc(NC(=O)C2CC(=O)N(CCc3c[nH]c4ccc(Cl)cc34)C2)cc1 (configuration not stated) returned mHTT CaM bind 87.4* and Pf apPOL block -4.6.
For CCn1cnc2cc(NCc3ccc(N(C)C)cc3)ccc21 the results were mHTT CaM bind 14.0 and Pf apPOL block -5.2.
Cc1ccnc(N2CCC(C(=O)NCc3ccc(F)cc3Cl)CC2)n1 was read as mHTT CaM bind -9.9 and Pf apPOL block -3.8.
`Cc1ccc(NCc2ccc([N+](=O)[O-])cc2)cc1C` gave mHTT CaM bind 60.5* and Pf apPOL block -4.1.
For CC(=O)Nc1nnc(SCc2cc(=O)c(OC(=O)c3ccccc3[N+](=O)[O-])co2)s1 the results were mHTT CaM bind 10.1 and Pf apPOL block 6.9.
For Cc1ccc(-n2cnc3cc(C(=O)NC4CCCC4)ccc32)c(C)c1 the results were mHTT CaM bind 11.0 and Pf apPOL block 34.0.
Screening COc1cc(C=C2SC(=S)N(c3ccc(O)c(C(=O)O)c3)C2=O)ccc1O returned mHTT CaM bind 54.3* and Pf apPOL block 6.2.
`Cc1cccc(C2=N[C@@H](CC(C)C)CO2)c1` gave mHTT CaM bind -14.5 and Pf apPOL block -3.8.
Screening Cn1nccc1C(=O)Nc1ccc(Br)cc1 returned mHTT CaM bind -23.4 and Pf apPOL block -28.2.
Cc1ccc(C)c(NC(=O)C2CC(=O)N(CCc3c[nH]c4ccc(Cl)cc34)C2)c1 (configuration not stated) was read as mHTT CaM bind 66.7* and Pf apPOL block 0.7.
For CC(=O)N1CCN(CC(=O)N2N=C(c3ccccc3)CC2c2ccc(F)cc2)CC1 (configuration not stated) the results were mHTT CaM bind 29.7 and Pf apPOL block -2.0.
NS(=O)(=O)c1ccc2c(c1)C1C=CCC1C(c1ccc([N+](=O)[O-])cc1)N2 (configuration not stated) was read as mHTT CaM bind 92.2* and Pf apPOL block 4.2.
For COc1ccccc1N(C)c1cc2c(c3c1ccn3C)C1CCC2C1 (configuration not stated) the results were mHTT CaM bind 83.1* and Pf apPOL block 1.8.
For O=S(=O)(c1c(F)cccc1F)N(CCc1ccc(F)cc1)C[C@@H](O)COCc1ccccc1 the results were mHTT CaM bind 99.2* and Pf apPOL block -4.0.
`O=C1NC(=O)/C(=C/c2ccc(Cl)c([N+](=O)[O-])c2)S1` gave mHTT CaM bind 4.0 and Pf apPOL block 0.5.
COc1ccc(C2C(C(=O)Nc3cc(C)ccc3OC)CCC(=O)N2c2ccc(OC)cc2)cc1 (configuration not stated) was read as mHTT CaM bind 56.0* and Pf apPOL block -4.8.
For NNc1nc(Nc2ccccc2)nc(N2CCCCC2)n1 the results were mHTT CaM bind 99.4* and Pf apPOL block -4.3.
`CCc1ccc(NC(=O)c2ccc(OC)cc2)cc1` gave mHTT CaM bind -0.7 and Pf apPOL block -0.6.
`Cc1ccc(Cl)cc1NC(=O)N1CCC2(CC1)Nc1cc(F)ccc1-n1cccc12` gave mHTT CaM bind 29.4 and Pf apPOL block 0.1.
Screening CC(C)(C)c1ccc(C2=NC(=O)C(CC(=O)O)S2)cc1 (configuration not stated) returned Pf apPOL block 38.5.
For CC1NC2(CCN(C(=O)c3ccc(F)cc3)CC2)N(C2CC2)C1=O (configuration not stated) the results were mHTT CaM bind -1.9 and Pf apPOL block -1.2.
Screening O=C(Nc1ccc2c(c1)OCO2)C1CCCN(c2cn[nH]c(=O)c2)C1 (configuration not stated) returned mHTT CaM bind 62.6* and Pf apPOL block -1.7.
Screening Cc1cccn2c(=O)c3cc(C(=O)NCc4ccccc4)c(=N)n(Cc4ccco4)c3nc12 returned mHTT CaM bind 38.0 and Pf apPOL block 12.3.
O=C1NC2(CCN(C(=O)c3ccc4c(c3)OCO4)CC2)Nc2cc(Cl)ccc21 was read as mHTT CaM bind 1.4 and Pf apPOL block -3.1.
COc1ccc(/C=C2N=C(/C=C/c3ccccc3)OC/2=O)c(OC)c1 was read as mHTT CaM bind 4.0 and Pf apPOL block -3.5.
`O=C1CS/C(=C(\C(Cl)=C(Cl)Cl)[N+](=O)[O-])N1c1ccc(F)cc1` gave mHTT CaM bind 36.0 and Pf apPOL block 3.5.
`COc1ccccc1-c1c(C(F)(F)F)oc2cc(OCC=C(C)C)ccc2c1=O` gave mHTT CaM bind -7.7 and Pf apPOL block 0.8.
COc1cc(/C=C2/SC(c3ccc(C)cc3)=NC2=O)cc(OC)c1OC was read as mHTT CaM bind -3.0 and Pf apPOL block 0.4.

Screening data (PubChem)
